Compounds with a hit are over-represented: about 3% of the library has one in this group of screens.
C8 TRAIL sens: sensitizes caspase-8 expressing cells to TRAIL; hit rate 1% among 360,000; inhibition (viability loss, TRAIL sensitization), % at 10 µM; AID 624354; NB7+C8 cells + TRAIL, ATPlite viability luminescence;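 active = compounds causing at least 50% loss of cell viability in the single-dose screen, relative to plate controls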
SENP8 block-1: SENP8 (human) protease inhibition. recombinant SENP8, Nedd8 substrate fluorescence. inhibition, % at 20 µM. hit rate 0.64% among 360,000. AID 602440; in the data active = inhibition mostly above about 40%, no sharp cut-off; inactive = mostly below about 27%
Target sequence (Q96LD8 whole entry, looked up): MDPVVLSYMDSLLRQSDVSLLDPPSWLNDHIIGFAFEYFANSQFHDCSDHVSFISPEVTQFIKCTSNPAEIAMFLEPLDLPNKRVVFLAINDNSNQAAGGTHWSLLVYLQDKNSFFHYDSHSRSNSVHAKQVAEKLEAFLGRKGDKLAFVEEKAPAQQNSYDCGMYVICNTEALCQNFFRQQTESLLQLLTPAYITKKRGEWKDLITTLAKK
PPC-1+TRAIL kill: kills PPC-1 cancer cells in the presence of TRAIL | hit rate 0.41% among 220,000 | AID 1443 | cell killing (% activity), % at 4 µM or 5 µM | PPC-1 cells + TRAIL, ATPLite viability luminescence;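 active = cell killing above 50% in the first pass at 4 µM, then a duplicate retest at 5 µM averaging 50% or more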;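 also: plate controls were cells with TRAIL plus DMSO for no effect and medium-only wells lacking cells for full effect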
SENP6 inh: blocks the human protease SENP6 | Recombinant SENP6 catalytic domain, aminoluciferin luminescence | inhibition, % at 10 µM | hit rate 1.8% among 330,000 | AID 2599;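 active = inhibition above about 50% at the single tested dose, limit read from the data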;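 also: plate controls were DMSO wells with enzyme for no effect and DMSO wells lacking enzyme for full effect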
SENP7 block: inhibitors of human SENP7 protease | AID 434973 | recombinant SENP7, Z-RLRGG-aminoluciferin luminescence, 40 min | Q9BQF6 | inhibition, % at 5 µM | hit rate 1.5% among 330,000;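 active = inhibition above about 50% at the single test dose, limit read from the data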;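 also: plate controls were DMSO with enzyme for no effect and no enzyme buffer wells for full effect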
SENP8 block-2: SENP8 protease inhibition. Q96LD8. purified SENP8, Z-RLRGG-aminoluciferin cleavage, luminescence. inhibition, % at 10 µM. hit rate 1.2% among 330,000. AID 2540; in the data active = inhibition above about 50%
SENP8 conf: confirmation of human SENP8 protease inhibitors. shares compounds with SENP7 block. Recombinant SENP8, Z-RLRGG-aminoluciferin luminescence, 60 min. inhibition, % at 12.5 µM. hit rate 40% among 6,200. AID 488912;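 active = mean inhibition across replicates above about 50%, limit read from the data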
SENP6 confirm: human SENP6 inhibition, confirmed; shares compounds with SENP7 block; recombinant SENP6, Z-RLRGG-aminoluciferin luminescence; inhibition, % at 12.5 µM; hit rate 58% among 6,200
SENP7 conf: confirmation of human SENP7 protease inhibitors. shares compounds with SENP7 block. recombinant SENP7, Z-RLRGG-aminoluciferin luminescence, 40 min. inhibition, % at 12.5 µM. hit rate 69% among 6,200. AID 488917
Casp3 SENP sel: caspase-3 inhibition (SENP selectivity assay); shares compounds with SENP7 block; purified caspase-3, Z-DEVD-aminoluciferin luminescence, 60 min; inhibition, % at 12.5 µM; hit rate 60% among 6,200; AID 488918;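 active = mean inhibition above about 50%, limit read from the data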;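 also: plate controls were enzyme with DMSO for no effect and wells without caspase-3 for full effect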
Target sequence (P42574 28-227 limits assumed): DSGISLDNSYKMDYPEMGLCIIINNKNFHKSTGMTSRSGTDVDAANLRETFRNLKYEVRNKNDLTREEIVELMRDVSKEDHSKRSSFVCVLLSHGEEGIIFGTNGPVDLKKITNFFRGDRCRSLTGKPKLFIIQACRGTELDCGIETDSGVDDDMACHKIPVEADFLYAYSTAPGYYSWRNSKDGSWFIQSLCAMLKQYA
SENP luc ctr: luminescence interference (SENP counter-screen). inhibition, % at 12.5 µM. Pre-incubated SENP8/Z-RLRGG-aminoluciferin, luciferase luminescence interference. hit rate 39% among 6,200. shares compounds with SENP7 block. AID 488919;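 active = mean inhibition above about 50% when retested at one dose, limit read from the data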;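 also: plate controls were DMSO wells with completed reaction for no effect and substrate without enzyme for full effect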
Numbers without * were called inactive.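 The calls were made as follows, unless noted: active = mean inhibition above about 50% in the one-dose retest (limit read from the data); inactive = the rest.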

Screening CN1CCN(c2ccc(CNC(=O)c3ccc(-c4ccc(F)c(F)c4)c4ccoc34)cc2)CC1 returned C8 TRAIL sens 23 and SENP8 block-1 2.
`O=c1[nH]c2ccccc2nc1/C=C/c1ccc(O)cc1` gave C8 TRAIL sens 36, SENP8 block-1 -385, PPC-1+TRAIL kill 12, SENP6 inh 93*, SENP7 block 92*, SENP8 block-2 93*, SENP8 conf 97*, SENP6 confirm 98*, SENP7 conf 102*, Casp3 SENP sel 92* and SENP luc ctr 83*.
`O=C(Nc1ccc(F)cc1)Nc1cccnc1Cl` gave C8 TRAIL sens 2, SENP8 block-1 16, SENP6 inh 81*, SENP7 block 85*, SENP8 block-2 77*, SENP8 conf -7, SENP6 confirm 78*, SENP7 conf 96*, Casp3 SENP sel 88* and SENP luc ctr 81*.
CCOC(=O)C1C(=O)CC(C)(O)C(C(=O)OCC)C1c1ccccc1 (centres undefined) was read as C8 TRAIL sens -6, SENP8 block-1 8, PPC-1+TRAIL kill 0, SENP6 inh -5, SENP7 block -5 and SENP8 block-2 -4.
CCOC(=O)C1(C)CCCN(C(=O)c2cccc(C(F)(F)F)c2)C1 (centres undefined) was read as C8 TRAIL sens -18 and SENP8 block-1 5.
Screening Oc1ccccc1-c1cc(-c2ccc3c(c2)OCCO3)n[nH]1 returned C8 TRAIL sens 53*, SENP8 block-1 12, PPC-1+TRAIL kill 43, SENP6 inh 97*, SENP7 block 1, SENP8 block-2 95*, SENP8 conf 97*, SENP6 confirm 99*, SENP7 conf 103*, Casp3 SENP sel 92* and SENP luc ctr 68*.
Cc1ccc(C2=NNC(=Nc3ccc(F)cc3)SC2)cc1 was read as C8 TRAIL sens 15, SENP8 block-1 -32 and PPC-1+TRAIL kill 12.
Screening COC(=O)c1ccc(-c2nc(-c3ccc(Br)o3)no2)cc1 returned C8 TRAIL sens 7, SENP8 block-1 10, PPC-1+TRAIL kill 17, SENP6 inh 0, SENP7 block 52*, SENP8 block-2 -5, SENP8 conf -13, SENP6 confirm -7, SENP7 conf 18, Casp3 SENP sel 16 and SENP luc ctr 2.
CC1CCN(S(=O)(=O)c2ccc(NC(=O)c3ccncc3)cc2)CC1 was read as C8 TRAIL sens 5, SENP8 block-1 2, SENP6 inh -5, SENP7 block 1 and SENP8 block-2 -1.
Cc1ccccc1CC(=O)Nc1ccc(C(=O)N2CCCC2)cc1 was read as C8 TRAIL sens 16, SENP8 block-1 8, SENP6 inh 41, SENP7 block 55*, SENP8 block-2 17, SENP8 conf 44, SENP6 confirm 40, SENP7 conf 69*, Casp3 SENP sel 78* and SENP luc ctr 53*.
Fc1cccc(C2NN=C(c3ccccc3)S2)c1 (centres undefined) was read as C8 TRAIL sens 55*, SENP8 block-1 -72, PPC-1+TRAIL kill 27, SENP6 inh 92*, SENP7 block 97*, SENP8 block-2 52*, SENP8 conf 29, SENP6 confirm 54*, SENP7 conf 80*, Casp3 SENP sel 65* and SENP luc ctr 14.
`CCOc1ccc(NC(=O)c2ccccn2)cc1` gave C8 TRAIL sens 91*, SENP8 block-1 6, PPC-1+TRAIL kill 87*, SENP6 inh 91*, SENP7 block 92*, SENP8 block-2 81*, SENP8 conf 92*, SENP6 confirm 92*, SENP7 conf 100*, Casp3 SENP sel 96* and SENP luc ctr 89*.
